# Screening data from PubChem.
# An excerpt weighted towards active compounds, which were near 12% of everything screened.
# Sm TGR block – S. mansoni TGR enzyme inhibition. Q962Y6. purified TGR, DTNB reduction, TNB absorbance 405 nm. Potency, µM (top dose mostly 114 µM), for inactives: at the top dose activity change, negative = inhibition, usual class: inhibitors. 3% of 360,000 active; further: on the % scale 0 is the no-effect control and ±100 the full control effect; nearly all actives have a fitted effect of over 60% in size
#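 TGR 20 nM + NADPH 100 uM (dispensed conc.), cpd preinc 15 min RT; start with NADPH (500 uM addition) then DTNB (15 mM addition). Kinetic TNB absorbance, 405 nm filter. Four-parameter Hill fit across titration.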
# Pf growth 96h – P. falciparum growth inhibition at 96 hour, primary screen for plastid delayed-death inhibitors; P. falciparum luciferase reporter growth, 96 h; Potency, µM (top dose mostly 28.7 µM), inactives show at the top dose activity change, negative = inhibition, hits mostly inhibitors; 6.9% of 320,000 active; AID 504834; further: on the % scale 0 is the no-effect control and ±100 the full control effect
#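 96 h incubation, 37 C, 5% CO2, of luciferase-reporter P. falciparum-infected RBCs (2% hematocrit, 0.05% parasitemia final) with test compounds; endpoint luminescence.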
# SARS PLpro yeast – SARS-CoV PLP inhibition in yeast. S. cerevisiae expressing SARS-CoV PLpro, growth rescue. Potency, µM (doses to about 32.9 µM), for the others: at the highest dose activity, positive = growth rescue, usual class: activators. 0.19% of 330,000 active. AID 485353; calls by dose curve; further: 0% is about no effect; nearly all actives have a fitted effect of over 55% in size
# Pf growth 48h – inhibits P. falciparum growth in the first generation, 48 h | P. falciparum luciferase growth in erythrocytes, 48 h | Potency, µM (series often up to 28.7 µM), for inactives: at the top dose activity change, negative = inhibition, actives largely listed as inhibitors | 5.9% of 310,000 active | AID 504832; further: on the % scale 0 is the no-effect control and ±100 the full control effect
#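 Cell-based growth assay: transgenic P. falciparum expressing firefly luciferase, cultured in red cells within RPMI 1640 containing 0.5% w/v Albumax, 24 mM bicarbonate and gentamycin. A drop in luciferase activity indicates inhibition.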
# * marks the source's active call; other numbers are inactive results; u = inconclusive; x = not tested or not shown; ! = not active in a repeat. Unless noted, the call rests on the fitted dose curve; in most records, active means well fitted curve in the direction sought with a large enough effect; inconclusive means small, poorly fitted or top-dose-only effect, or another doubt; inactive means no such curve, though single readings can be large; an effect the other way counts as inactive or inconclusive. Potency means the concentration at half of the fitted maximal effect.
SMILES,Sm TGR block,Pf growth 96h,SARS PLpro yeast,Pf growth 48h
O=C1/C(=C\c2ccco2)SC(=S)N1c1ccccc1,u,36%,-6%,38%
Cc1cccc(NC(=O)C2CCN(S(=O)(=O)c3c(C)nn(C)c3C)CC2)n1,2%,u,6%,9%
CCn1c(C)c(C(C)=O)c(N2CCN(c3ccccc3)CC2)nc1=S,0%,-2%,-5%,x
COc1ccccc1OCCCCn1c(-c2ccc(Cl)cc2)nc2ccccc2c1=O,17%,x,x,x
CCn1c(C)[n+](CCOC(C)=O)c2cc(Cl)c(Cl)cc21,1%,34%,0%,2.3µM*
COc1cccc(-c2cccc(NC(=O)C3CCN(C4CCOCC4)CC3)c2)c1,-11%,-25%,2%,-10%
CC(C)(C)OC(=O)C[C@H]1C/C=C\C[C@@H](CC(=O)N(CCO)Cc2ccccc2)C(=O)N[C@H](Cc2ccccc2)COC1=O,x,x,2%,x
O=C(COC(=O)c1ccc2ccccc2c1O)Nc1ccccc1,-10%,25%,-12%,-23%
O=C(N/N=C/c1ccc(N2CCCCC2)o1)c1ccccc1[N+](=O)[O-],4µM*,-15%,18%,-7%
O=C(CSc1nc2c([nH]c3ccccc32)c(=O)n1-c1cccc(C(F)(F)F)c1)N1CCc2ccccc21,0%,x,x,x
O=C(Nc1cccc(C(F)(F)F)c1)C(Sc1ncnc2ccccc12)c1ccccc1 (stereo unspecified),-17%,u,-23%,7.4µM*
CCOC(=O)c1c(NC(=O)C2COc3ccccc3O2)sc(C)c1C (stereo unspecified),2%,7%,5%,5.9µM*
COc1cccc(C2c3[nH]c4ccccc4c3C[C@H]3C(=O)N(c4ccccc4C(=O)NCCCN4CCOCC4)C(=O)N23)c1 (stereo partly specified),-1%,12µM*,6%,15µM*
CCCNC(=O)Cn1nc(-c2ccc(OC)cc2)c2cnc3ccc(F)cc3c21,-1%,x,x,x
NC1=NC[C@H](Cc2ccc(O)cc2)N1CCc1cccc(F)c1,31%,2.3µM*,0%,13µM*
O=C1OC(Nc2ccc(F)c([N+](=O)[O-])c2)c2ccccc21 (stereo unspecified),-1%,20%,0%,11%
O=C(NC1CCCCC1)N1CCN(c2ccc(Cl)cc2)CC1,-7%,1.9µM*,-10%,u
O=C(NCCC(=O)N1CCN(c2ccccc2F)CC1)c1ccco1,-12%,14%,-3%,0%
COc1ccccc1NS(=O)(=O)c1cccc(C(=O)N2CCCCCCC2)c1,-1%,-14%,-6%,-2%
COC(=O)c1ccc(CSc2nnc(-c3ccncc3)o2)cc1,0%,12%,1%,14%
Cc1cccc(Cn2c(=O)n(CCc3ccccc3)c(=O)c3sc4ccccc4c32)c1,-9%,x,x,x
Cc1ccc(C(=O)NC(=S)N(C)C2CCCCC2)cc1Br,8%,u,-11%,u
Cc1oc(-c2cccc(F)c2)nc1CN1CCCCC1CCc1ccccn1 (stereo unspecified),0%,u,-1%,13µM*
COc1ccc(C2Nc3ccccc3C(=O)N2Cc2ccco2)cc1COc1ccc([N+](=O)[O-])cc1 (stereo unspecified),-6%,5.9µM*,-10%,u
CCN(CC)CCN(CC(=O)Nc1c(C)cc(C)cc1C)C(=O)c1ccccc1,0%,-58%,-2%,-3%
SMILES,Sm TGR block,Pf growth 96h,SARS PLpro yeast,Pf growth 48h
CCCCn1nnc(NC(=O)c2ccc(-c3ccccc3[N+](=O)[O-])o2)n1,-10%,8.3µM*,-1%,-14%
CC(C)(C)c1ccc(C(=O)Nc2ccc(F)cc2)s1,12%,5%,-3%,31%
O=C1c2ccncc2C(=O)N1CO,50µM*,10µM*,-1%,-7%
CCOC(=O)c1cnn(-c2ccc(OC)cc2)c1C1CCN(C(=O)OC(C)(C)C)CC1,-2%,x,x,x
CCc1ccc(NC2CC(=O)N(c3ccc(OC)cc3OC)C2=O)cc1 (stereo unspecified),35µM*,204%,-1%,11%
CCOC(=O)C1CCCN(Cc2cn3c(-c4ccc(Br)cc4)nnc3s2)C1 (stereo unspecified),8%,x,x,x
COc1cc(CN(C)CC2CCCN(CCc3ccccc3F)C2)cc(Cl)c1OC (stereo unspecified),2%,9.3µM*,3%,13µM*
CC1CC(C)CN(C(=O)c2nn(C)c3c2CSc2ccccc2-3)C1 (stereo unspecified),8%,5.9µM*,-9%,u
COc1cc(-c2cc(OC)c3c(C)oc(C)c3c(=O)c2)ccc1O,-15%,3.7µM*,-2%,u
CCc1ccc(-c2cc(C(F)(F)F)n3nc(C(=O)Nc4cnn(Cc5ccc(C)cc5)c4)cc3n2)s1,-26%,4.7µM*,1%,x
CC(=O)c1sc(NC(=O)c2ccc(Br)o2)nc1C,-27%,u,-7%,129%
COc1ccc(Cl)cc1S(=O)(=O)Nc1cccc(-c2ccc(N3CCOCC3)nn2)c1,-4%,x,x,x
CC(=O)NC/C(C)=N\Nc1ccc([N+](=O)[O-])cc1,-7%,u,-15%,-11%
Cc1cc(NC(=O)c2cc(-c3ccccc3Cl)nc3ccccc23)no1,0%,u,-9%,13µM*
O=[N+]([O-])c1ccc(Sc2cc[n+]([O-])c3ccccc23)c([N+](=O)[O-])c1,7.9µM*,-7%,0%,-11%
COc1ccc(CCNC(=O)CN(C)S(=O)(=O)c2ccc(Br)s2)cc1OC,0%,1.9µM*,10%,-5%
COc1ccccc1-n1c(SCC(N)=O)nnc1-c1ccccc1,-24%,1.7µM*,-3%,-15%
COc1ccc(C(C)=O)cc1CS(=O)(=O)CC(=O)NCCc1c[nH]c2ccccc12,-17%,10µM*,-8%,5.2µM*
CCC(N)Cc1c[nH]c2ccccc12 (stereo unspecified),5%,0.67µM*!,4%,5%
CCCCNC(=O)CS(=O)Cc1nc(-c2ccc(C)cc2)oc1C (stereo unspecified),45µM*,-16%,8%,x
CC1(C)CC2CC(C)(CN2S(=O)(=O)c2ccccc2[N+](=O)[O-])C1 (stereo unspecified),x,x,-4%,x
CCCCn1nnc(NC(=S)NC(=O)c2ccc(OCC)c([N+](=O)[O-])c2)n1,40µM*,-3%,12%,19%
CCC(=O)N1CCc2cc(Br)cc(S(=O)(=O)NCCc3ccccc3)c21,8%,x,x,x
